In PubChem BioAssay (NCI):
About 83,000 compounds went through this panel and 20% of them were active in at least one assay; those are over-represented in the sample as a whole.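 Method: cells in 96-well plates; compound added at one concentration; 48 h incubation; percent growth measured; values under 10 scored active.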 Unmarked numbers belong to inactive results. The source made the active and inactive calls.

Assays:
Test in all cases: NCI-60 one-dose screen, 48 h (100 = growth as untreated, 0 = no growth, -100 = all killed)
[1] = test system: SK-MEL-2 melanoma; details: 10 µM unless noted
[2] = test system: EKVX NSCLC; details: 10 µM
[3] = test system: SN12C renal; details: 10 µM unless noted
[4] = test system: UO-31 renal; details: 10 µM unless noted
[5] = test system: TK-10 renal; details: 10 µM unless noted
[6] = test system: ACHN renal; details: 10 µM unless noted
[7] = test system: CCRF-CEM leukemia; details: 10 µM
[8] = test system: MOLT-4 leukemia; details: 10 µM unless noted
[9] = test system: RPMI-8226 leukemia; details: 10 µM unless noted
[10] = test system: OVCAR-8 ovarian; details: 10 µM unless noted
[11] = test system: OVCAR-5 ovarian; details: 10 µM unless noted
[12] = test system: OVCAR-4 ovarian; details: 10 µM unless noted
[13] = test system: SK-OV-3 ovarian; details: 10 µM unless noted
[14] = test system: OVCAR-3 ovarian; details: 10 µM unless noted
[15] = test system: NCI/ADR-RES ovarian; details: 10 µM unless noted
[16] = test system: CAKI-1 renal; details: 10 µM unless noted
[17] = test system: A498 renal; details: 10 µM unless noted
[18] = test system: SR leukemia; details: 10 µM unless noted
[19] = test system: IGROV1 ovarian; details: 10 µM unless noted
[20] = test system: HS 578T breast; details: 10 µM unless noted

Row | Compound | growth [1] | growth [2] | growth [3] | growth [4] | growth [5] | growth [6] | growth [7] | growth [8] | growth [9] | growth [10] | growth [11] | growth [12] | growth [13] | growth [14] | growth [15] | growth [16] | growth [17] | growth [18] | growth [19] | growth [20] [%]
1 | CCOc1ccccc1/C=N\N=C(N/N=C/c1ccccc1OCC)N/N=C/c1ccccc1OCC | 4.07% (active) | 14.2% | 15.4% | -8.3% (active) | 27.8% | 9.67% (active) | 16.7% | 27.7% | 18.8% | 18.4% | 13.9% | 7.81% (active) | 2.98% (active) | -19.7% (active) | 6.36% (active) |  |  |  |  | 
2 | COc1cc(-c2cc3cnccc3c3nc(N)c4ccncc4c23)cc(OC)c1OC | 70.1% | 55.3% | 40.7% | 11.9% | 22.6% |  | 36.5% | 32.9% | 8.28% (active) | 41.4% | 68.7% | 73.5% | 57.5% | 48.8% | 30.7% | 43.6% | -16.8% (active) | 17% | 15% | 10.1
3 | CCCCCCCCc1ccc(OCCOCC[N+](C)(C)CC)cc1 (tested in a mixture with another compound) | 11.5% | 71% | 21.5% | 89.4% | 96.1% |  | 28.7% | 51.4% | 8.79% (active) | 48.4% | 76% | 20.7% | 78.5% | 20.6% | 107% | 98.8% | 73.8% | 37.7% | 33.8% | 37.7
4 | N/C(=N\O)c1ccncc1 | 100% | 98.9% | 106% | 88% | 95.8% | 103% | 106% | 114% | 110% | 102% | 102% | 103% | 106% | 105% | 102% |  |  | 108% | 105% | 110
5 | c1ccc(C(=NNc2nc3ccccc3o2)c2ccccn2)nc1 | 37.7% | 8% (active) | 16.1% | 2.19% (active) | 41.8% |  | 3.17% (active) | 12.3% | 6.05% (active) | 18.7% | 37.5% | 21.8% | 13.8% | 16.5% | -3.58% (active) | 5.09% (active) | -27% (active) | 11% | 16.3% | 44.2
6 | COC(=O)/C=C1/CCCCC1(C)C(=O)OC (stereo not drawn) | 108% |  | 101% | 95.3% | 104% | 112% |  | 99.6% | 101% | 98.4% | 118% | 103% | 110% | 118% | 111% | 107% | 107% | 92.8% | 107% | 105
7 | Cc1ccc(S(=O)(=O)N/N=C2\CC3CCC2C3)cc1 (stereo not drawn) | 108% |  | 99.9% | 93.9% | 122% | 94.7% | 100% |  | 104% | 102% | 98.9% | 115% | 93.9% | 113% | 119% | 101% | 97.7% |  | 101% | 115
8 | CC(=O)NCCN | 115% |  | 104% | 98.4% | 109% | 97.2% |  | 102% |  | 93.4% | 102% | 115% | 116% | 113% | 113% | 84.7% | 97.9% | 97% | 111% | 103
9 | CCCCCCCCCCCCOC(=N)N(C)C | 95.8% |  | 101% | 91% | 94% | 93.6% |  | 93.5% | 99.7% | 98.9% | 99.4% | 117% | 97.3% | 92.6% | 102% | 80.7% | 103% | 82.4% | 106% | 97.1
10 | CC(C)OCC1CO1 (stereo not drawn) | 123% |  | 109% | 95.8% | 107% | 98.7% |  | 110% | 113% | 113% | 101% | 115% | 106% | 107% | 109% | 97.9% | 117% | 102% | 110% | 104
11 | CC(O)c1cc[cH-]c1.[Fe+2].c1cc[cH-]c1 (stereo not drawn) | 109% |  | 98.9% | 86.5% | 96% | 89.8% |  | 89.3% | 102% | 100% | 100% | 114% | 99.6% | 108% | 102% | 88% | 103% | 90.2% | 106% | 104
12 | CC[N+](C)(C)N | 108% |  | 104% | 89.8% | 100% | 110% |  | 104% | 101% | 98.3% | 111% | 102% | 109% | 114% | 109% | 95.4% | 121% | 93.8% | 111% | 108
13 | CCCCCCCCCC[N+](C)(C)N | 105% |  | 103% | 90.3% | 74.4% | 105% |  | 80.5% | 78.1% | 88.1% | 101% | 99.1% | 99.4% | 100% | 112% | 78.4% | 105% | 72.7% | 83.8% | 91.9
14 | COC(=O)[C@H](Cc1cn(C)cn1)NC(=O)[C@H](CC(=O)OCc1ccccc1)NC(=O)Nc1cc(C(F)(F)F)cc(C(F)(F)F)c1 | -92.6% [100 µM] (active) |  | -91.1% [100 µM] (active) | -96.3% [100 µM] (active) | -97.5% [100 µM] (active) | -98.6% [100 µM] (active) |  | -62.8% [100 µM] (active) | -65.4% [100 µM] (active) | -77.4% [100 µM] (active) | -93.2% [100 µM] (active) | -78% [100 µM] (active) | -100% [100 µM] (active) | -99% [100 µM] (active) | -28.4% [100 µM] (active) | -91.9% [100 µM] (active) | -92.3% [100 µM] (active) | -46.4% [100 µM] (active) | -82.4% [100 µM] (active) | 
15 | CCCCCCCCCCC(C[N+](C)(C)C/C=C/c1ccccc1)C(O)c1ccccc1 (stereo not drawn) | -52.7% (active) |  | 15.8% | 74.1% | -2.74% (active) | 72.2% |  | -24.4% (active) | -50.8% (active) | 20.5% | 42.6% | 8.79% (active) | 53.1% | -50.7% (active) | 97.6% | 87.5% | 59% | -46.2% (active) | -70.9% (active) | 49
16 | CSCc1ncc(-c2ccc(C(F)(F)F)cc2)c(NC2CCCCCC2)n1 | 57.5% [25 µM] |  | 83.2% [25 µM] | 51.9% [25 µM] | 97% [25 µM] | 77.9% [25 µM] |  | 23% [25 µM] |  | 75.1% [25 µM] | 97% [25 µM] | 83% [25 µM] | 97.9% [25 µM] | 39.4% [25 µM] | 74.9% [25 µM] | 25.1% [25 µM] | 60.8% [25 µM] | 13.4% [25 µM] | 81.2% [25 µM] | 
17 | COC(=O)C(N)CC(C)C (stereo not drawn) | 101% |  | 17.6% | 90.5% | 90.6% | 97.4% |  | 91.9% | 99.2% | 101% | 108% | 111% | 111% | 109% | 106% | 99.7% | 105% | 86.4% | 115% | 111
18 | O=C1C=C(OCC=C(C(F)(F)F)C(F)(F)F)c2ccccc2C1=O | 12.4% |  | -15.1% (active) | 49.9% | 53.5% | 1.45% (active) | -33.9% (active) | -36.9% (active) | -38.7% (active) | -22.8% (active) | 96.3% | -7.2% (active) | 59.8% | -19.9% (active) | 28.6% | 4.75% (active) | 80.9% |  | -12.4% (active) | 
